The results in this text go back to PubChem BioAssay.

Calls of active or inactive are those of the source.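 Rule for the calls, unless noted: active = compound that reduces growth-factor-driven endothelial tube area in a mixed cell culture, no cutoff stated; inactive = the rest.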

Assay [1] can be described thus: Wnt pathway potentiators raising nuclear beta-catenin – imaging, WNT3A-conditioned medium, mouse C2C12, NPC library, primary screen (AID 1117326; in the data active = nuclear beta-catenin stimulation mostly above about 4.2%, no sharp cut-off; inactive = mostly below about 10%; note: reference of the scale not given here). As to conditions: stronger effect = higher value.
Assay [2] is described as follows: stimulators of insulin release from INS-1E, primary screen, cell-based, 5 mM glucose, NPC library (AID 1117329;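 active = compound raises insulin release from rat beta cells at 5 mM glucose, no numeric limit stated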; note: reference of the scale not given here). As to conditions: rat INS-1E insulin secretion, at 10 µM, stronger effect = higher value.
Assay [3] can be described thus: growth inhibition of GSK3B-pretreated HCT116 cells – cell-based, CellTiter-Glo, 0.2 to 20 µM (AID 1117336;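 active = compounds lowering colon cancer cell viability after pretreatment blocking the GSK3B kinase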). As to conditions: HCT116 viability after GSK3B inhibitor, at 20 µM, stronger effect = higher value. On the technique in general: ATP-based viability assays read luminescence as a measure of living cells.
Assay [4] can be described thus: inhibition of endothelial tube formation, primary screen, imaging, VEGF stimulated, CD31 staining, tube area, NPC library (AID 1117340). The settings on record: VEGF-stimulated ADSC/ECFC co-culture, at 10 µM, stronger effect = higher value.
Assay [5] can be described thus: GLP1 release stimulators, primary, NCI-H716, NPC library (AID 1117341;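 active = compound raises GLP1 secretion from the human gut endocrine cells, with no numeric limit stated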; note: reference of the scale not given here). As to conditions: NCI-H716 cells, at 10 µM, stronger effect = higher value.
A short description of assay [6]: HCT116 colon cancer cell growth inhibition, primary screen, CellTiter-Glo luminescence, NPC library (AID 1117342;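 active = compounds that lower survival of HCT116 colon cancer cells in the luminescence readout, no numeric limit stated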). As to conditions: at 20 µM (top of the series).
Assay [7] is described as follows: reduced SW480 viability measured with CellTiter-Glo, NPC library, primary (AID 1117343;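 active = compounds that lower viability of the colon cancer cells in the luminescence readout, with no numeric limit stated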). As to conditions: CellTiter-Glo luminescence; at 20 µM (top of the series).
A short description of assay [8]: NPC library primary testing for decreased DLD-1 cell viability via CellTiter-Glo (AID 1117346;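 active = compounds that lower survival of DLD-1 colon cancer cells in the luminescence readout, no cutoff given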). The settings on record: DLD-1 viability, CellTiter-Glo luminescence; at 20 µM (top of the series).

Turning to `C[C@H]1O[C@@H](O[C@H]2CC[C@@]3(C)[C@H](CC[C@@H]4[C@@H]3C[C@@H](O)[C@]3(C)[C@@H](C5=CC(=O)OC5)CC[C@]43O)C2)C[C@H](O)[C@@H]1O[C@H]1C[C@H](O)[C@H](O[C@H]2C[C@H](O)[C@H](O[C@@H]3O[C@H](CO)[C@@H](O)[C@H](O)[C@H]3O)[C@@H](C)O2)[C@@H](C)O1`, the nuclear beta-catenin stimulation was -1% (inactive) in assay [1] (at 10 µM) and -0.7% in assay [1] (stimulation, at 2 µM). Besides, the insulin secretion stimulation in assay [2] was -0.5% (inactive). In assay [3], the viability decrease was 65% (active). Moreover, the tube area decrease in assay [4] was 108% (active). Also, in assay [5], the GLP1 secretion stimulation was 8% (inactive). For the same molecule, in assay [6], the inhibition of viability is 54.5% (active). Moreover, the viability decrease (inhibition) in assay [7] was 69.4% (active); in assay [8] it was 79.5% (active).

Consider `CCN(CC)c1ccc(C(=C2C=CC(=[N+](CC)CC)C=C2)c2cc(S(=O)(=O)O)ccc2S(=O)(=O)[O-])cc1`, for which the nuclear beta-catenin stimulation was 0.8% (inactive) in assay [1] (at 10 µM) and 4.4% in assay [1] (stimulation, at 2 µM). Also, in assay [2], the insulin secretion stimulation was 1.5% (inactive). Further, in assay [3], the viability decrease is 1.1% (inactive). Besides, the tube area decrease in assay [4] was 10.6% (inactive). Besides, in assay [5], the GLP1 secretion stimulation is -12.8% (inactive). The inhibition of viability in assay [6] is 20.3% (inactive). The results for the viability decrease (inhibition) in assay [7] and in assay [8] were 52.8% (active) and 13% (inactive), respectively.

With `O=C(O)CNC(=O)c1ccccc1`, the nuclear beta-catenin stimulation was 1.3% (inactive) in assay [1] (at 10 µM) and 1.4% in assay [1] (stimulation, at 2 µM). In assay [2], the insulin secretion stimulation was -1.9% (inactive). For the same molecule, in assay [3], the viability decrease is -9.35% (inactive). Moreover, the tube area decrease in assay [4] is -7.6% (inactive). Also, the GLP1 secretion stimulation in assay [5] was 4% (inactive). Besides, the inhibition of viability in assay [6] is -1.6% (inactive). The viability decrease (inhibition) was 24.7% (inactive) in assay [7] and 2.1% (inactive) in assay [8].

In the case of `O=C(CN1CCN(Cc2ccc3c(c2)OCO3)CC1)N1c2ccccc2Sc2ccccc21`, the nuclear beta-catenin stimulation is 0.2% (inactive) in assay [1] (at 10 µM) and 2.2% in assay [1] (stimulation, at 2 µM). Moreover, the insulin secretion stimulation in assay [2] is 7.5% (inactive). For the same molecule, in assay [3], the viability decrease was 63.5% (active). Besides, the tube area decrease in assay [4] was 7.5% (inactive). Further, the GLP1 secretion stimulation in assay [5] is 16.3% (inactive). The inhibition of viability in assay [6] is 67.4% (active). Moreover, the viability decrease (inhibition) was 126% (active) in assay [7] and 76.8% (active) in assay [8].

Regarding `C/C(=N/NC(=O)c1ccncc1)C(=O)O`, the nuclear beta-catenin stimulation in assay [1] (at 10 µM) is -0.8% (inactive); in assay [1] (stimulation, at 2 µM), -0.3%. Further, the insulin secretion stimulation in assay [2] is -0.8% (inactive). Besides, the viability decrease in assay [3] is -23.6% (inactive). Also, the tube area decrease in assay [4] is -6.8% (inactive). Besides, the GLP1 secretion stimulation in assay [5] is -2.8% (inactive). The inhibition of viability in assay [6] was -1.23% (inactive). For the same molecule, the viability decrease (inhibition) is 17.4% (inactive) in assay [7] and 4.2% (inactive) in assay [8].

With `CC(C)c1cc2c(cc1S(=O)(=O)O)[C@@]1(C)CCC[C@@](C)(C(=O)O)[C@@H]1CC2`, the nuclear beta-catenin stimulation in assay [1] (at 10 µM) is -1% (inactive); in assay [1] (stimulation, at 2 µM), -3.3%. Moreover, the insulin secretion stimulation in assay [2] is 1.4% (inactive). For the same molecule, the viability decrease in assay [3] is 3.3% (inactive). Besides, the tube area decrease in assay [4] is -20.8% (inactive). Besides, the GLP1 secretion stimulation in assay [5] is -1.8% (inactive). Further, the inhibition of viability in assay [6] was 5.2% (inactive). Also, the viability decrease (inhibition) is -5.2% (inactive) in assay [7] and 11.9% (inactive) in assay [8].

On to `O=C1C(c2[nH]c3ccccc3c2O)=Nc2ccccc21`, for which the nuclear beta-catenin stimulation in assay [1] (at 10 µM) is -0.7% (inactive); in assay [1] (stimulation, at 2 µM), 1.4%. For the same molecule, in assay [2], the insulin secretion stimulation is 1.2% (inactive). Further, the viability decrease in assay [3] was 18.2% (inactive). Also, in assay [4], the tube area decrease is 27.2% (inactive). Also, the GLP1 secretion stimulation in assay [5] was 0.5% (inactive). Moreover, the inhibition of viability in assay [6] is 16.9% (inactive). The viability decrease (inhibition) in assay [7] was 24.1% (inactive); in assay [8] it was 0.2% (inactive).

Regarding `CCCCCCCCCCCCCCCC[N+](C)(C)CC`, the nuclear beta-catenin stimulation in assay [1] (at 10 µM) is 13.3% (inactive); in assay [1] (stimulation, at 2 µM) it was 9.2%. Also, the insulin secretion stimulation in assay [2] is 0.7% (inactive). Also, in assay [3], the viability decrease is 99% (active). The tube area decrease in assay [4] was 106% (active). Also, the GLP1 secretion stimulation in assay [5] was 20.2% (active). In addition, the inhibition of viability in assay [6] was 99.1% (active). The viability decrease (inhibition) is 102% (active) in assay [7] and 101% (active) in assay [8].

With `CCCCCCCCCCCCCCCCCCCCCC(=O)Nc1ccn([C@@H]2O[C@H](CO)[C@@H](O)[C@H]2O)c(=O)n1`, the nuclear beta-catenin stimulation in assay [1] (at 10 µM) was 4.1% (inactive); in assay [1] (stimulation, at 2 µM) it was -0.9%. Further, the insulin secretion stimulation in assay [2] is 3.05% (inactive). For the same molecule, in assay [3], the viability decrease was 48.1% (inactive). For the same molecule, the tube area decrease in assay [4] is 51.7% (active). In addition, the GLP1 secretion stimulation in assay [5] is -1.6% (inactive). Moreover, in assay [6], the inhibition of viability was 39.5% (inactive). In addition, the values for the viability decrease (inhibition) in assay [7] and in assay [8] were 40.5% (inactive) and 15% (inactive), respectively.

In the case of `OC[C@]1(O)OC[C@@H](O)[C@H](O)[C@@H]1O`, the nuclear beta-catenin stimulation in assay [1] (at 10 µM) was 3.7% (inactive); in assay [1] (stimulation, at 2 µM) it was 0.4%. The insulin secretion stimulation in assay [2] is -1.9% (inactive). In addition, in assay [3], the viability decrease was -2.95% (inactive). Moreover, the tube area decrease in assay [4] is 7.1% (inactive). Also, in assay [5], the GLP1 secretion stimulation is -6% (inactive). Further, in assay [6], the inhibition of viability was -4.9% (inactive). For the same molecule, the viability decrease (inhibition) in assay [7] was 92.3% (active); in assay [8], 9.6% (inactive).

Take `O=S(=O)(O)c1ccc2c(N=Nc3ccc(S(=O)(=O)O)c4ccccc34)c(O)c(S(=O)(=O)O)cc2c1`: the nuclear beta-catenin stimulation is 0.7% (inactive) in assay [1] (at 10 µM) and 0.1% in assay [1] (stimulation, at 2 µM). Besides, in assay [2], the insulin secretion stimulation was 2.6% (inactive). Further, the viability decrease in assay [3] was 0% (inactive). The tube area decrease in assay [4] was 11.5% (inactive). In addition, in assay [5], the GLP1 secretion stimulation is -3.9% (inactive). Further, the inhibition of viability in assay [6] is 2.8% (inactive). Further, the viability decrease (inhibition) in assay [7] is 19.3% (inactive); in assay [8] it was 6.8% (inactive).

As for `Cc1c(I)c(=O)n(-c2ccccc2)n1C`, the nuclear beta-catenin stimulation in assay [1] (at 10 µM) is -0.6% (inactive); in assay [1] (stimulation, at 2 µM) it was 0.4%. The insulin secretion stimulation in assay [2] was 0.4% (inactive). Also, in assay [3], the viability decrease was -4.55% (inactive). Further, in assay [4], the tube area decrease is 1.2% (inactive). The GLP1 secretion stimulation in assay [5] was 0.6% (inactive). Further, the inhibition of viability in assay [6] was -8.9% (inactive). The viability decrease (inhibition) is 26.3% (inactive) in assay [7] and 33.4% (inactive) in assay [8].

With `CC[C@@H]([C@H](C)O)n1ncn(-c2ccc(N3CCN(c4ccc(OC[C@@H]5CO[C@@](Cn6cncn6)(c6ccc(F)cc6F)C5)cc4)CC3)cc2)c1=O`, the nuclear beta-catenin stimulation in assay [1] (at 10 µM) was 51.6% (active); in assay [1] (stimulation, at 2 µM) it was 8.2%. Also, in assay [2], the insulin secretion stimulation is 1.4% (inactive). In addition, the viability decrease in assay [3] is 11.8% (inactive). For the same molecule, the tube area decrease in assay [4] is 97.9% (active). Moreover, the GLP1 secretion stimulation in assay [5] was 4.8% (inactive). Moreover, the inhibition of viability in assay [6] is 77.7% (active). Besides, the viability decrease (inhibition) in assay [7] is 83.8% (active); in assay [8], 24.1% (inactive).

For `CCCCC[C@H](O)C=C[C@H]1[C@H](O)CC(=O)[C@H]1CC=CCCCC(=O)O`, the nuclear beta-catenin stimulation in assay [1] (at 10 µM) is 0.5% (inactive); in assay [1] (stimulation, at 2 µM), -0.7%. Also, the insulin secretion stimulation in assay [2] is 1.7% (inactive). Besides, the viability decrease in assay [3] is -18.4% (inactive). The tube area decrease in assay [4] was 28.7% (inactive). In addition, in assay [5], the GLP1 secretion stimulation was 3.8% (inactive). The inhibition of viability in assay [6] was -14.5% (inactive). Besides, the viability decrease (inhibition) in assay [7] is 25.3% (inactive); in assay [8], -48.6% (inactive).
